# Experimental data from ChEMBL document CHEMBL2218924, “A broad activity screen in support of a chemogenomic map for kinase signalling research and drug discovery” (Biochem J, 2013).
# Assays:
# [1] = biological target: ALK tyrosine kinase receptor (Homo sapiens) (UniProt Q9UM73); conditions: at 10 µM
# [2] = biological target: T1, AMP-activated protein kinase (AMPK) alpha-1/beta-1/gamma-1 (Homo sapiens) (UniProt P54619+Q9Y478+Q13131); conditions: at 1 µM
# [3] = biological target: T1, AMP-activated protein kinase (AMPK) alpha-1/beta-1/gamma-1 (Homo sapiens); conditions: at 10 µM
# [4] = biological target: T2, AMP-activated protein kinase, AMPK (Homo sapiens) (UniProt P54646+O43741+P54619+Q9UGJ0+Q9Y478+Q13131+Q9UGI9); conditions: at 10 µM
# [5] = biological target: T3, NUAK family SNF1-like kinase 1 (Homo sapiens) (UniProt O60285); conditions: at 1 µM
# T3 sequence (whole entry): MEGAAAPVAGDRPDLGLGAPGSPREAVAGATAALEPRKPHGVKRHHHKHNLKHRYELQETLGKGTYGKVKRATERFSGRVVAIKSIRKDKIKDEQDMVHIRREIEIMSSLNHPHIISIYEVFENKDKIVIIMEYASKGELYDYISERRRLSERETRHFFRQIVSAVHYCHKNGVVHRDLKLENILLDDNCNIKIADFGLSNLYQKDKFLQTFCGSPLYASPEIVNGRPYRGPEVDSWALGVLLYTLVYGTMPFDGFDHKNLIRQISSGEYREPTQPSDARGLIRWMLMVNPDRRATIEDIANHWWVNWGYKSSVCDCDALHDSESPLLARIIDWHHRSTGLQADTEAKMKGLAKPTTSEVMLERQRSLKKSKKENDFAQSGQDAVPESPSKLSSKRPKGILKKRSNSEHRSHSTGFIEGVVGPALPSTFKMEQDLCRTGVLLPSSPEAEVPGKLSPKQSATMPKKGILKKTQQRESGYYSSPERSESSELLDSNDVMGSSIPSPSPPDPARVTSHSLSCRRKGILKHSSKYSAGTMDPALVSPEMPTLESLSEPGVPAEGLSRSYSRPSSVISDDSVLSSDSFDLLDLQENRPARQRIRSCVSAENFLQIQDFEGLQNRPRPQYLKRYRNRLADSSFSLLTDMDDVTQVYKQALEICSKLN
# [6] = biological target: T3, NUAK family SNF1-like kinase 1 (Homo sapiens); conditions: at 10 µM
# [7] = biological target: T4, Mitogen-activated protein kinase kinase kinase 5 (Homo sapiens) (UniProt Q99683); conditions: at 1 µM
# T4 sequence (whole entry): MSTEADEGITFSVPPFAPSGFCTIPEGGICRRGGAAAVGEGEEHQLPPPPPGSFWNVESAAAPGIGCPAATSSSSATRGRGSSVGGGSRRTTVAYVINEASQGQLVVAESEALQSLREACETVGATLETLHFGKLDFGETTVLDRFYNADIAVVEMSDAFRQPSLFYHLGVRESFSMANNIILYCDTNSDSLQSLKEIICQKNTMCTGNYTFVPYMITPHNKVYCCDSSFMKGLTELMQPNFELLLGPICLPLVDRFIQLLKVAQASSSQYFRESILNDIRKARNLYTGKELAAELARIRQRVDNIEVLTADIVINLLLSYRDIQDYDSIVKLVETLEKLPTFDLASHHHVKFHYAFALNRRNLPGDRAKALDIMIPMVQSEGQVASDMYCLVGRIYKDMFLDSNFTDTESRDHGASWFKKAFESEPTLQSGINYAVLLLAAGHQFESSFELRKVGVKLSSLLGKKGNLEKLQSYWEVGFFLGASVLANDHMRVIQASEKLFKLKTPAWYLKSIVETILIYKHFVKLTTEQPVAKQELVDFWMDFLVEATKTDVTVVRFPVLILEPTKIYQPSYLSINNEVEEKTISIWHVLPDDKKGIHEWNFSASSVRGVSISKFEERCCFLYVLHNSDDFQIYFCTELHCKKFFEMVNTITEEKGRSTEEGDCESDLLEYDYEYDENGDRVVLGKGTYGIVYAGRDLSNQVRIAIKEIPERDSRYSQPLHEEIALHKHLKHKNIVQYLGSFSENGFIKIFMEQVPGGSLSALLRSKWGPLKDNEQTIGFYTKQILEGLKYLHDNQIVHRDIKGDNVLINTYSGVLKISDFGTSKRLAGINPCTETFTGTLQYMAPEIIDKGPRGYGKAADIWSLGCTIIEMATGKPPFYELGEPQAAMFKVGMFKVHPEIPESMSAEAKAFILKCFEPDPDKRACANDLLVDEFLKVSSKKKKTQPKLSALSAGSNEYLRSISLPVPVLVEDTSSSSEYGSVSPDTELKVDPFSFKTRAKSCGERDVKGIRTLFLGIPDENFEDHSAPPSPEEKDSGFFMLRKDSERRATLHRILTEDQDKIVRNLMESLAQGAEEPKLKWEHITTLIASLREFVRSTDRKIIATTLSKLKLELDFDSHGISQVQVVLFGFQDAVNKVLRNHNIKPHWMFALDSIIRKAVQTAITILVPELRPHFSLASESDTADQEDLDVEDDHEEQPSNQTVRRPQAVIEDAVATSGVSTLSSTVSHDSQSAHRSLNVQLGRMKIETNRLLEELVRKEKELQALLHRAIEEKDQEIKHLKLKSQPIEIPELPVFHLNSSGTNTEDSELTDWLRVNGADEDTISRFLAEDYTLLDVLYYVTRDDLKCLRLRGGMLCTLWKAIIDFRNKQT
# [8] = biological target: Platelet-derived growth factor receptor beta (Homo sapiens) (UniProt P09619); conditions: at 1 µM
# Sequence of Platelet-derived growth factor receptor beta (Homo sapiens) (P09619 whole entry): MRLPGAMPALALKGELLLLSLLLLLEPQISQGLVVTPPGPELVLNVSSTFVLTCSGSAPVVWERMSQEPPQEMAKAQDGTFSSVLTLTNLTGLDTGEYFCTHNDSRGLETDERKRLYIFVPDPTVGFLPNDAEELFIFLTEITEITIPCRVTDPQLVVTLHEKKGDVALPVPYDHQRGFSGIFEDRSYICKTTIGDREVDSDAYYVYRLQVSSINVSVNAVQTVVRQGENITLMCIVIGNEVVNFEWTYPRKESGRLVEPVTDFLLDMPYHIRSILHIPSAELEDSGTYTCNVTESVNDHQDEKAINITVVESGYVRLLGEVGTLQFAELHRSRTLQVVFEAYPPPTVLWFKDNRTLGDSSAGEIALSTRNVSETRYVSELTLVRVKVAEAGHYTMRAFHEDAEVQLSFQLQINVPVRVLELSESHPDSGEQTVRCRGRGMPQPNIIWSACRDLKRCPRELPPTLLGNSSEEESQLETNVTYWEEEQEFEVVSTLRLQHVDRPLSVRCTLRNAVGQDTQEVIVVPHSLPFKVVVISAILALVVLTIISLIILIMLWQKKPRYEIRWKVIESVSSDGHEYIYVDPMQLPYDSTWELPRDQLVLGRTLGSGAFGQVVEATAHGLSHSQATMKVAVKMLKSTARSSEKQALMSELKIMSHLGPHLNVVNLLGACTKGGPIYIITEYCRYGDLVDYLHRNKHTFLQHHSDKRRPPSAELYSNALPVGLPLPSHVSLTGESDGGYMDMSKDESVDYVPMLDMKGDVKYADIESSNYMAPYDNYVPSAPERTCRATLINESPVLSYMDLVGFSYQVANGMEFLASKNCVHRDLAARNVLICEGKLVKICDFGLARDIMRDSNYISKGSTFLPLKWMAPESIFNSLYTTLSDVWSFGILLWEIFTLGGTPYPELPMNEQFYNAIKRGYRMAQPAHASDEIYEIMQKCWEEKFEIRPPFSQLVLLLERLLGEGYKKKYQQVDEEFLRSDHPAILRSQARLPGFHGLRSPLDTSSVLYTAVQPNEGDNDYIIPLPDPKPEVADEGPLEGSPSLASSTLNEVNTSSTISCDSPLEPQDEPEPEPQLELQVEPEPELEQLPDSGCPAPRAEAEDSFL
# [9] = biological target: Platelet-derived growth factor receptor beta (Homo sapiens) (UniProt P09619); conditions: at 10 µM
# [10] = biological target: cAMP-dependent protein kinase catalytic subunit alpha (Homo sapiens) (UniProt P17612); conditions: at 1 µM
# [11] = biological target: cAMP-dependent protein kinase catalytic subunit alpha (Homo sapiens) (UniProt P17612); conditions: at 10 µM
# [12] = biological target: RAC-gamma serine/threonine-protein kinase (Homo sapiens) (UniProt Q9Y243); conditions: at 1 µM
# [13] = biological target: RAC-gamma serine/threonine-protein kinase (Homo sapiens) (UniProt Q9Y243); conditions: at 10 µM
# [14] = biological target: T5, Activin receptor type-1B (Homo sapiens) (UniProt P36896); conditions: at 1 µM
# T5 sequence (whole entry): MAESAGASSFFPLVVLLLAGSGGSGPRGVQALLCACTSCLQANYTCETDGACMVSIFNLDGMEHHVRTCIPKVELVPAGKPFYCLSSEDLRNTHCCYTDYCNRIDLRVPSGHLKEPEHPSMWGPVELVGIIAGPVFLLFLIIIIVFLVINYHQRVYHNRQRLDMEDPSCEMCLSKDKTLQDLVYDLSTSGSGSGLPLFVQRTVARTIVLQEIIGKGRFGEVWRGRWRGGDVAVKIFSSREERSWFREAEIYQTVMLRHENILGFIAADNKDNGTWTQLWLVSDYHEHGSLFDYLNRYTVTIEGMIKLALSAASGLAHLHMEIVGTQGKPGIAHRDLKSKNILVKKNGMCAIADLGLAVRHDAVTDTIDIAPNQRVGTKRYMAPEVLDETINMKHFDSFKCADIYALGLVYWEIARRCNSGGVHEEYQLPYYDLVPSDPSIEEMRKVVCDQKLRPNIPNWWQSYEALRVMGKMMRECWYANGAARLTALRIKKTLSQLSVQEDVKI
# [15] = biological target: T5, Activin receptor type-1B (Homo sapiens); conditions: at 10 µM
# [16] = biological target: T2, AMP-activated protein kinase, AMPK (Homo sapiens); conditions: at 1 µM
# [17] = biological target: Platelet-derived growth factor receptor alpha (Homo sapiens) (UniProt P16234); conditions: at 1 µM
# Sequence of Platelet-derived growth factor receptor alpha (Homo sapiens) (P16234 whole entry): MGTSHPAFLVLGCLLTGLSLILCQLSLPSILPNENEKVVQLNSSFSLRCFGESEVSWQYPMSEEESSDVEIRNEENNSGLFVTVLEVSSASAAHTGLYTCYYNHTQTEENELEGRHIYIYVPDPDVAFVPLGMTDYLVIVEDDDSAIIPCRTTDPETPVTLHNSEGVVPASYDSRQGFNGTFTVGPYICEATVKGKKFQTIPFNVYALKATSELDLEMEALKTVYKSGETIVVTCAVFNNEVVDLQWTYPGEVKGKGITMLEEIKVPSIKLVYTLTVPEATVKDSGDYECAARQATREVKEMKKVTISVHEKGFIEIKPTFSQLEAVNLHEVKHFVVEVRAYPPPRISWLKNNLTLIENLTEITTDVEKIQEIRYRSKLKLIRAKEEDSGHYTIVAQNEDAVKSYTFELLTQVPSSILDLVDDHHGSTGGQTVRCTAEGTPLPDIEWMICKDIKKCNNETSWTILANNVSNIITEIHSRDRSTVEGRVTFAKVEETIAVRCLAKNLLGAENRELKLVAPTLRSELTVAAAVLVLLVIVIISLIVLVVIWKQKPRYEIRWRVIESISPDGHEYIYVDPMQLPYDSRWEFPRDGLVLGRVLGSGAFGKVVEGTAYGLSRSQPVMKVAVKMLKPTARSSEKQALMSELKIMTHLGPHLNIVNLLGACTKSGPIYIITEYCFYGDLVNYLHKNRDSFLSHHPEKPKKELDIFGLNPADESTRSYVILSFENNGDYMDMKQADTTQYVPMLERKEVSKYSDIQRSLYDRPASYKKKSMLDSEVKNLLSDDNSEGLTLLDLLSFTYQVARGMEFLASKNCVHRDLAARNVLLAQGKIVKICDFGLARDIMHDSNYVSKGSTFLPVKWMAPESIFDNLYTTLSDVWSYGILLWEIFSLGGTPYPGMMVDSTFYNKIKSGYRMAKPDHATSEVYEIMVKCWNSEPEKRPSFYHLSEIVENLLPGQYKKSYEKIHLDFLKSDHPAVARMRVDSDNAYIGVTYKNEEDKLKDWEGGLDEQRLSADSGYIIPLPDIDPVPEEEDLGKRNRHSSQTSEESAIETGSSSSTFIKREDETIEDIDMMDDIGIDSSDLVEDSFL
# [18] = biological target: Platelet-derived growth factor receptor alpha (Homo sapiens) (UniProt P16234); conditions: at 10 µM
# [19] = biological target: T6, 3-phosphoinositide-dependent protein kinase 1 (Homo sapiens) (UniProt O15530); conditions: at 1 µM
# T6 sequence (whole entry): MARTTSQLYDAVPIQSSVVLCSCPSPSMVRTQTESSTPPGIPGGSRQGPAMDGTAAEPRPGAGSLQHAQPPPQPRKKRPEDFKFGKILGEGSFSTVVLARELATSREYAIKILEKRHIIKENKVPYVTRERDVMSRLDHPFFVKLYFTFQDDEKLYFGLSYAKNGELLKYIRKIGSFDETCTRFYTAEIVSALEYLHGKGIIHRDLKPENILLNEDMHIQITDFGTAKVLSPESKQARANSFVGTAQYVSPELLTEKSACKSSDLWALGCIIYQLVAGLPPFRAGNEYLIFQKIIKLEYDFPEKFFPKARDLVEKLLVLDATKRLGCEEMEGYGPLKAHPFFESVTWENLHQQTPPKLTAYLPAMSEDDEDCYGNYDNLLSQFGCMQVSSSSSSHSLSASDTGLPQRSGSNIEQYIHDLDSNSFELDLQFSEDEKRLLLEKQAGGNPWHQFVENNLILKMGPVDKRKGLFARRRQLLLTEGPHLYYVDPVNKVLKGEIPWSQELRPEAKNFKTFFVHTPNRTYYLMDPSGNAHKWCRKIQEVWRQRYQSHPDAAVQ
# [20] = biological target: T6, 3-phosphoinositide-dependent protein kinase 1 (Homo sapiens); conditions: at 10 µM
# Sequence of ALK tyrosine kinase receptor (Homo sapiens) (Q9UM73 19-1620 limits assumed): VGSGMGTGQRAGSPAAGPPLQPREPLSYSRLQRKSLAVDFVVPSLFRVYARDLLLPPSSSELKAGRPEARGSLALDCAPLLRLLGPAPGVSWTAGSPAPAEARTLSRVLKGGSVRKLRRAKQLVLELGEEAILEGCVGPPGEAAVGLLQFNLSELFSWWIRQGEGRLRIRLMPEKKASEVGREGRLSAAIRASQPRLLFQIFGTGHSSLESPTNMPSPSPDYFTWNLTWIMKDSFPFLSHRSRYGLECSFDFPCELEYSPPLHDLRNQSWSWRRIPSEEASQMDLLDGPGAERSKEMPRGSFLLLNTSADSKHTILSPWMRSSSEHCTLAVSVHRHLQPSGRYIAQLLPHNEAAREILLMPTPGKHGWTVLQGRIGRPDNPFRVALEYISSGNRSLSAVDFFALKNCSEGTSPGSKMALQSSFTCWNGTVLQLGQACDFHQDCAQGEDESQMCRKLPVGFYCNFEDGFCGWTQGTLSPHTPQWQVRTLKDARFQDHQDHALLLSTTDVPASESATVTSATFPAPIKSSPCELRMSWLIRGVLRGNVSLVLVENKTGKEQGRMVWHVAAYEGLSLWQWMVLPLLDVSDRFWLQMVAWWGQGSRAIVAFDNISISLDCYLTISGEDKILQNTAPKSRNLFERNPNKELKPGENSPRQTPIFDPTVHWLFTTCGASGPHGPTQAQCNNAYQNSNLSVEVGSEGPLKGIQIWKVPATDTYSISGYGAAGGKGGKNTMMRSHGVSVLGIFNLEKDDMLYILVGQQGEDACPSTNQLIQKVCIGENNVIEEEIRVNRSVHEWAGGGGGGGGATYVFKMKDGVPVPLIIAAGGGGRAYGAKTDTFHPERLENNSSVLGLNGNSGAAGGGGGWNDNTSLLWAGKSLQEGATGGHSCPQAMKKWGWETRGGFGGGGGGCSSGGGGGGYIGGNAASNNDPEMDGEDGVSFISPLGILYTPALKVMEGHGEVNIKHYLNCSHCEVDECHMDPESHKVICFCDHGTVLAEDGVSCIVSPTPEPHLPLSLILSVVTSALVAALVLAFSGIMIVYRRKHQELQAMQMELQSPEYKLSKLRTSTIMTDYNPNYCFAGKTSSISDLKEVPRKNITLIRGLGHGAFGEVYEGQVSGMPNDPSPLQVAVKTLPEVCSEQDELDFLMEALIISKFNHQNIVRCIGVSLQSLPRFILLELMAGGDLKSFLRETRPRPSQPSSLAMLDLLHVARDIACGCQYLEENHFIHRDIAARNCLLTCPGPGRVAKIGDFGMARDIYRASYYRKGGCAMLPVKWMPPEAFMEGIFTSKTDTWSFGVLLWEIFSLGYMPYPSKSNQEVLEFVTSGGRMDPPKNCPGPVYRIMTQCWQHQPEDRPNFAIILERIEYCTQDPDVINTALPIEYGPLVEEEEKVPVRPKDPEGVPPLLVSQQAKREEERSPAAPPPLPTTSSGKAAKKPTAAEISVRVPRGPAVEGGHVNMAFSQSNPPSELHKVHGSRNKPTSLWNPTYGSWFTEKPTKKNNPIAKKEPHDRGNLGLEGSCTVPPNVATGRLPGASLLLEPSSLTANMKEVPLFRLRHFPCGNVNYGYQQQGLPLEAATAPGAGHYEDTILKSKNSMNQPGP
# T1 sequence (P54619 whole entry): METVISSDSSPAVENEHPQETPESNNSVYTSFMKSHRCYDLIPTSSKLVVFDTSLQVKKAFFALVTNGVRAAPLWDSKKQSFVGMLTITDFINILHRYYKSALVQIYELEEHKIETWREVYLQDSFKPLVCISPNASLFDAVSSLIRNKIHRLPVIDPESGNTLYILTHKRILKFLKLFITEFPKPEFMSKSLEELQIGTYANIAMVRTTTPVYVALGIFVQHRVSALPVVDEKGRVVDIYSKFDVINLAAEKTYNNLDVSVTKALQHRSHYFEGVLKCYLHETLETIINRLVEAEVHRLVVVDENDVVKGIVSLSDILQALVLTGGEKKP
# T1 sequence (Q13131 whole entry partner): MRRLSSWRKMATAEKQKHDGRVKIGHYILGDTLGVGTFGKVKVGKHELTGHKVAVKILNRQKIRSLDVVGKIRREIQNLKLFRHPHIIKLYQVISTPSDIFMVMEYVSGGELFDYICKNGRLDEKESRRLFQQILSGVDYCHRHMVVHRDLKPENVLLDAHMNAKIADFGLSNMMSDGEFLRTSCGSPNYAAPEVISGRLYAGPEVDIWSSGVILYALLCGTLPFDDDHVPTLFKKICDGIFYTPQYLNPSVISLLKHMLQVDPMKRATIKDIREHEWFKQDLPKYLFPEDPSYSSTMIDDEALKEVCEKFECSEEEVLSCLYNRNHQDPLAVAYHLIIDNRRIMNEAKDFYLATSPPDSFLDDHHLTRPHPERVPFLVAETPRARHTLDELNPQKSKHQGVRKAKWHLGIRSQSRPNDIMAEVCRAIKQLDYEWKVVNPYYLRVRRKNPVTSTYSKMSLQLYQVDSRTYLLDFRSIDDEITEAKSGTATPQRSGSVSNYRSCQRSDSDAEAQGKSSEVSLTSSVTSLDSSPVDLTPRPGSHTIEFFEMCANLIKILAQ
# T1 sequence (Q9Y478 2-270 partner limits assumed): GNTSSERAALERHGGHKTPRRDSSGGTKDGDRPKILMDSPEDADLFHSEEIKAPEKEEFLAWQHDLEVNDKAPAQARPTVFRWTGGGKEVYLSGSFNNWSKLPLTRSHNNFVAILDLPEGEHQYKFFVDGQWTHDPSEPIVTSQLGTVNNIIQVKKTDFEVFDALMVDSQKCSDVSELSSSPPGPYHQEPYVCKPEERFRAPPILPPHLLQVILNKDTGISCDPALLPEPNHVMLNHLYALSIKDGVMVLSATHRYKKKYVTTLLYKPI
smiles,measurement,setting,value
O=c1cc(N2CCNCC2)oc2c(-c3ccccc3)cccc12,residual activity,[1],49%
same,residual activity,[2],95%
same,residual activity,[3],75%
same,residual activity,[4],71%
same,residual activity,[5],91%
same,residual activity,[6],82%
same,residual activity,[7],90%
same,residual activity,[8],99%
same,residual activity,[9],88%
same,residual activity,[10],72%
same,residual activity,[11],83%
same,residual activity,[12],85%
same,residual activity,[13],85%
COc1ccc(COc2ccc(Cc3cnc(N)nc3N)cc2OC)cc1,residual activity,[14],120%
same,residual activity,[15],119%
same,residual activity,[4],82%
CCN1/C(=C/C(C)=O)Sc2ccc(OC)cc21,residual activity,[14],122%
same,residual activity,[2],79%
same,residual activity,[3],54%
CC(C)[C@H](CO)Nc1nc(Nc2cc(N)cc(Cl)c2)c2ncn(C(C)C)c2n1,residual activity,[14],122%
same,residual activity,[15],117%
same,residual activity,[16],87%
same,residual activity,[4],50%
same,residual activity,[5],44%
same,residual activity,[6],13%
same,residual activity,[9],92%
same,residual activity,[10],93%
same,residual activity,[11],87%
O=C1Cc2c([nH]c3ccc([N+](=O)[O-])cc23)-c2ccccc2N1,residual activity,[2],48%
same,residual activity,[3],40%
same,residual activity,[16],18%
same,residual activity,[4],36%
same,residual activity,[5],10%
same,residual activity,[6],9%
same,residual activity,[7],106%
same,residual activity,[17],109%
same,residual activity,[18],112%
same,residual activity,[8],107%
same,residual activity,[9],100%
same,residual activity,[19],45%
same,residual activity,[20],45%
same,residual activity,[12],118%
COc1ccc(Cl)cc1NC(=O)Nc1cc(C)nc2ccccc12,residual activity,[1],58%
same,residual activity,[2],88%
same,residual activity,[3],78%
same,residual activity,[4],91%
same,residual activity,[5],94%
same,residual activity,[6],92%
Nc1n[nH]c2nc3ccccc3nc12,residual activity,[1],51%
same,residual activity,[2],86%
same,residual activity,[3],83%
same,residual activity,[16],88%
same,residual activity,[4],86%
same,residual activity,[5],87%
same,residual activity,[6],40%
same,residual activity,[20],85%
same,residual activity,[12],87%
same,residual activity,[13],93%
NCCNc1ncc(C(N)=O)c(Nc2cccc(C(F)(F)F)c2)n1,residual activity,[14],136%
same,residual activity,[5],45%
same,residual activity,[6],13%
same,residual activity,[17],107%
same,residual activity,[18],74%
same,residual activity,[10],114%
same,residual activity,[11],141%
same,residual activity,[13],43%
Oc1cccc(-c2nc(N3CCOCC3)c3oc4ncccc4c3n2)c1,residual activity,[14],148%
same,residual activity,[15],92%
same,residual activity,[5],98%
same,residual activity,[6],99%
same,residual activity,[17],127%
same,residual activity,[9],98%
same,residual activity,[10],95%
same,residual activity,[11],85%
same,residual activity,[12],95%
same,residual activity,[13],95%
COc1cc2nccc(Oc3ccc(NC(=O)Nc4cc(C)on4)c(Cl)c3)c2cc1OC,residual activity,[14],105%
same,residual activity,[15],57%
same,residual activity,[4],82%
same,residual activity,[8],13%
same,residual activity,[9],2%
same,residual activity,[10],108%
same,residual activity,[11],98%
O=C(Nc1ccc(Cl)cc1)c1ccccc1NCc1ccncc1,residual activity,[14],130%
same,residual activity,[15],72%
same,residual activity,[3],78%
same,residual activity,[4],72%
same,residual activity,[17],39%
same,residual activity,[18],7%
same,residual activity,[8],46%
same,residual activity,[9],4%
